# Assay outcomes as filed in PubChem.
# TDP1 cell noCPT: qHTS for Inhibitors of human tyrosyl-DNA phosphodiesterase 1 (TDP1): qHTS in cells in absence of CPT | 15% of 420,000 active | Potency, µM (top dose mostly 46.2 µM), without a hit: top-dose activity change, negative = growth inhibition, hits mostly inhibitors | AID 686978, 2013 | DT40 Tdp1-/- hTDP1 cells, no CPT, ATP luminescence, 48 h; further: potency means the concentration at half of the fitted maximal effect; nearly all actives have a fitted effect of over 55% in size
#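 Compound effects on proliferation are scored in DT40 Tdp1-/-;hTDP1 cells in the absence of CPT. ATP levels (CellTiter-Glo luminescence) are recorded after a ≥48 hr, 37 °C incubation.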
# TDP1 cell CPT: DT40-hTDP1 cell growth loss with CPT; chicken DT40 Tdp1-/-;hTDP1 cells + 20 nM CPT, ATP luminescence, 48 h; Potency, µM (highest dose often 46.2 µM), without a hit: at the top dose activity change, negative = growth inhibition, usual class: inhibitors; 12% of 420,000 active; AID 686979; further: potency means the concentration at half of the fitted maximal effect; nearly all actives have a fitted effect of over 55% in size
#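 Cell growth measured by CellTiter-Glo luminescence after a minimum 48 h, 37 C compound exposure with 20 nM CPT in Tdp1-knockout DT40 cells stably expressing hTDP1, seeded 400/well; qHTS titration format.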
# HT1080 IDH1KD tx: kills HT-1080 cells with IDH1 knockdown | HT-1080 IDH1 knockdown viability, ATP luminescence, 48 h | AID 686971 | Potency, µM (titrated, usually from 46.1 µM), inactives show at the highest dose activity, negative = toxicity, hits mostly cytotoxic | 2% of 360,000 active;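 further: potency means the concentration at half of the fitted maximal effect; 0% = DMSO wells and -100% = cell-free medium wells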
#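 CellTiter-Glo luminescence after 48 h compound exposure at 37 degrees C of IDH1-knockdown HT-1080 cells in 5% FBS RPMI. %Activity scaled between DMSO wells and cell-free media wells, with curves fitted and assigned curve classes.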
# IL1B secr inh: blocks inflammasome-driven IL-1 beta release. activity change, % at 57.5 µM. 4.7% of 360,000 active. AID 743279. THP-1 LPS/ATP IL-1B secretion, AlphaLISA, 16 h; hits give low values; in the data active means activity change below about -50%; inconclusive means mostly about -30% to -49%
#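 THP-1 cells pretreated 1 hr with compounds (up to 57.5 uM final), then stimulated with LPS (250 ng/mL final) plus ATP (1.25 mM final); secreted IL-1B measured by AlphaLISA after 16 hr, decreased signal indicating inhibition.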
# HT1080-NT tox: kills 2HG-producing HT-1080-NT fibrosarcoma cells; HT-1080-NT fibrosarcoma viability, CellTiter-Glo ATP luminescence, 48 h; Potency, µM (titrated, usually from 46.1 µM), without a hit: at the highest dose activity, negative = less viability, usual class: cytotoxic; 1.6% of 360,000 active;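 further: NT is the 2HG producing partner of a matched IDH1 knockdown line; potency means the concentration at half of the fitted maximal effect; 0% = DMSO-treated cells and -100% = media-only wells without cells; nearly all actives have a fitted effect of over 55% in size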
#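 Fibrosarcoma NT cells, 750 per well in 5% FBS RPMI, were exposed to compound for 48 hours. Viability: CellTiter-Glo luminescence.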
# Numbers without * were called inactive; ? = inconclusive; . = not tested or not shown. Rows were chosen to be rich in hits. Some 19% of all compounds tested hit in one or more screens of this group. Unless noted, the call rests on the fitted dose curve; in most records, active means well fitted curve in the direction sought with a large enough effect; inconclusive means small, poorly fitted or top-dose-only effect, or another doubt; inactive means no such curve, though single readings can be large; an effect the other way counts as inactive or inconclusive. Unless noted, on the % scale 0 is the no-effect control and ±100 the full control effect.
SMILES,TDP1 cell noCPT,TDP1 cell CPT,HT1080 IDH1KD tx,IL1B secr inh,HT1080-NT tox
Cc1cccc(Cn2c(=O)n(-c3cc(C)cc(C)c3)c(=O)c3oc4ccccc4c32)c1,12µM*,8.2µM*,.,.,.
O=C(COc1ccc(Br)cc1)NCC1COc2ccccc2O1 (configuration not stated),?,-10%,0%,-20,3%
COc1ccccc1NS(=O)(=O)c1cccc(C(=O)NC2CCN(Cc3ccccc3)CC2)c1,23µM*,?,-7%,?,?
Cc1cc(C)nc(N2N=C(C(F)(F)F)CC2=O)n1,1%,22%,3%,34,4%
CC1=C/C(=C\c2ccc3c(c2)OCO3)C(=O)S1,4%,-1%,2%,-10,4%
O=C(Nc1ccccc1F)c1cnn2c1NC(=C1CC1)C=C2C(F)F,-12%,-3%,4%,.,15%
CC(C)CN(C(=O)CSc1nc(-c2ccccc2)cn1N)c1c(N)n(Cc2ccccc2)c(=O)[nH]c1=O,-17%,-18%,-5%,-9,-2%
O=C(CNC(=O)c1cncc(Br)c1)Nc1ccc(F)c(F)c1F,-17%,18%,11%,34,15%
CCCS(=O)(=O)NC(=O)C1(C)CCN(C(=O)c2cccnc2Oc2ccccc2)C1 (configuration not stated),-5%,-5%,5%,35,12%
Cc1oc(-c2ccccc2Cl)nc1CS(=O)(=O)CC(=O)NCc1ccc(F)cc1,18µM*,?,.,.,.
COc1ccc(Cl)cc1NC(=S)N(CCCN1CCOCC1)Cc1cn(C)c2ccccc12,?,13µM*,-22%,-19,?
COc1ccc2c(c1)sc(N)[n+]2Cc1cc(C)cc2cccnc12,2.6µM*,4.6µM*,5.2µM*,-52*,?
COc1ccc(CNC(=O)CCSCc2ccccc2C)cc1,6%,7%,12%,41,5%
Cn1nc(C(F)(F)F)c2cc(C(=O)Nc3ccc(C(F)(F)F)cc3)sc21,21µM*,?,?,?,?
CCCS(=O)(=O)c1c(S(=O)(=O)CCC)c2ccc(C(N)=O)cn2c1C(=O)OC,14%,-12%,1%,-4,-4%
COC(=O)[C@H]1C[C@H](OC(=O)Nc2cccs2)[C@@]2(O)CN(S(=O)(=O)c3ccc(C)cc3)CC2[C@H]1C(=O)OC (some centres not stated),?,?,5%,-56*,-7%
O=C(CC[C@H]1O[C@@H](n2ccc(=O)[nH]c2=O)[C@H](O)[C@@H]1O)NCc1ccc2c(c1)OCO2,12%,-16%,21%,8,13%
O=C(O)[C@H](Cc1c[nH]c2ccccc12)Nc1ncccc1[N+](=O)[O-],1%,5%,-11%,0,-7%
CCc1ccccc1N1CCN(S(=O)(=O)c2ccc(F)c(C)c2)CC1,21µM*,?,10%,-10,7%
O=[N+]([O-])c1ccc(-c2csc(NN=C3CCCC3)n2)cc1,10µM*,4.1µM*,-21%,?,?
CCCCOc1ccc(/C=C(\C#N)C(=O)NC2CC2)cc1,29µM*,?,15%,-17,1%
CCN1CCN(c2nc(-c3ccccc3)nc3ccccc23)CC1,29µM*,?,-14%,-65*,-13%
Fc1ccc(NC(=S)NCc2ccccc2Cl)cc1,-4%,0%,1%,-71*,7%
COc1ccc(Oc2ncc3nc(CCc4ccccc4)c(=O)n(C)c3n2)cc1,-27%,-5%,.,.,.
CCOc1ccc(NC(=O)c2sc3nc(C)nc(N4CCOCC4)c3c2C)cc1,?,-3%,-9%,-53*,-10%
SMILES,TDP1 cell noCPT,TDP1 cell CPT,HT1080 IDH1KD tx,IL1B secr inh,HT1080-NT tox
COc1ccc(-c2coc3c(C(=O)NCc4ccccc4)cccc23)c(C)c1,?,?,?,-18,?
Cc1nn(-c2ccc(F)cc2)c(Cl)c1/C=C(\CC(=O)O)c1nc2ccccc2s1,0%,-6%,-30%,6,-17%
Cc1cc(Cl)n2nc(C)c(-c3ccc(Cl)cc3)c2n1,?,?,18µM*,-99*,?
CCOc1ccc(-c2nnc(SCC(=O)Nc3cccc(OC)c3)nc2-c2ccc(OCC)cc2)cc1,-7%,-13%,.,.,.
COc1ccccc1NS(=O)(=O)c1cccc(C(=O)NCc2ccncc2)c1,-9%,-5%,0%,13,7%
CC(C)(C)[C@H]1COC(=O)[C@H](Cc2ccc(F)cc2)CC/C=C/C[C@@H](CC(=O)N[C@H](CO)Cc2ccccc2)C(=O)N1,21µM*,?,2%,12,5%
CC(C)c1ccc(NC(=O)CCCC(=O)NCCc2ccccc2)cc1,?,1%,-1%,9,1%
COc1ccc(/C=C2\C(=O)NC(=S)N2C(=O)c2ccc(C)cc2)cc1,15µM*,?,-4%,12,2%
COCCN(CCOC)Cc1cc(=O)oc2ccc3ccccc3c12,18µM*,?,-22%,-27,5%
CCN(C(=O)Cn1cnc2onc(-c3ccc(F)cc3)c2c1=O)c1ccc(OC)cc1,12µM*,18µM*,.,.,.
CCCN(C(=O)C1=COCCO1)c1c(N)n(Cc2ccccc2)c(=O)[nH]c1=O,3%,4%,10%,5,10%
Cc1cccc(N2CCN(CCCNc3ncnc4onc(-c5ccc(F)cc5)c34)CC2C)c1 (configuration not stated),21µM*,?,.,.,.
CCC(C(=O)N1CCN(Cc2ccc3c(c2)OCO3)CC1)n1c(=O)[nH]c2ccccc2c1=O (configuration not stated),10%,0%,-2%,-4,-1%
COc1cc(F)ccc1-c1csc(C(C)(O)c2ccccc2)n1 (configuration not stated),18µM*,?,?,12,?
Cc1ccc(N2C(N)=C(C#N)C(c3cccnc3)C3=C2CCCC3=O)cc1 (configuration not stated),?,?,-1%,28,3%
COc1ccc(C2C(C#N)=C(N)N(c3sc4c(c3C#N)CCCC4)C3=C2C(=O)CC(C)(C)C3)cc1OC (configuration not stated),?,18µM*,0%,-12,-19%
CC1=C(C(=O)NCc2cccc(Br)c2)C2(CCCCC2)OC1=O,23µM*,15µM*,.,.,.
COc1ccc(OC)c(NC(=O)c2cc(-c3cc(Cl)ccc3O)n[nH]2)c1,12µM*,18µM*,?,?,-27%
O=C(NC1CCCCC1)c1ccc(-c2cn[nH]c2)c2ccoc12,16µM*,23µM*,-17%,-10,-24%
O=C(O)CCCCCN1C(=O)/C(=C/c2cn(-c3ccccc3)nc2-c2cccs2)SC1=S,15µM*,-40%,?,-21,?
